# According to PubChem BioAssay (NCATS):
# Where “and” joins values, the source holds several entries; their conditions need not be identical. Equal values may be shown once. Results filed as inconclusive are left out. A call without a number means that no potency is given here. Unmarked numbers belong to inactive results. Calls of active or inactive are those of the source. Calls follow the shape of the dose curve; as a rule, active = well fitted curve in the direction sought with a large enough effect; inconclusive = small, poorly fitted or top-dose-only effect, or another doubt; inactive = no such curve, though single readings can be large; an effect the other way counts as inactive or inconclusive. Residues, ends and D or L forms follow the SMILES beside them. *: point of attachment. Cbz = O=C(OCc1ccccc1)*
# Experiments:
# [1] = Primary qHTS for inhibitors of La Crosse Virus (LACV) - induced cell death in SH-SY5Y cells (AID 1508616); also: potency is read from the fitted curve at half-maximal effect
# How it was run: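 Luminescent ATP readout (ATPLite 1step, 5 min room temperature) measured rescue from LACV-induced death after 6 days of infection at 0.01 MOI; normalized to infected DMSO wells and uninfected DMSO wells.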
# [2] = target: Calcium and integrin-binding protein 1 (Homo sapiens) (UniProt Q99828); assay: Validation qHTS for Identification of Calcium Integrin Binding protein 1 (CIB1) Competitor (AID 1508618)
# How it was run: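 Displacement of FITC-alphaIIb peptide (100 nM) from CIB1-GST (1 uM) is monitored by polarization in quantitative HTS format; buffer carries 5 mM CaCl2 and 125 mM NaCl at pH 7.4, incubations are at room temperature.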
# [3] = Primary qHTS for small molecule stabilizers of the endoplasmic reticulum resident proteome: Secreted ER Calcium Modulated Protein (SERCaMP) assay (AID 1508630)
# How it was run: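 GLuc-SERCaMP-expressing SH-SY5Y cells, pretreated 16 h with compound, are challenged with thapsigargin to empty ER calcium stores; after 4 h, coelenterazine is added directly to the medium and luminescence is imaged.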
# Papain (Carica papaya) = Papain (Carica papaya) (UniProt P00784); assay: Primary qHTS assay for inhibitors of the protease papain (AID 1645873);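 also: papain turnover of Z-FR-AMC read as the AMC fluorescence gain over 10 min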; also: potency is read from the fitted curve at half-maximal effect
# [4] = Cell Viability qHTS for small molecule stabilizers of the endoplasmic reticulum resident proteome (AID 1508629); conditions: cell viability counter-screen, 100 nM thapsigargin for final 4 h;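 also: compound exposure about 46 h in total before the viability read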; also: potency is read from the fitted curve at half-maximal effect;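 as to max response: human SH-SY5Y neuroblastoma cells carrying the GLuc-SERCaMP reporter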
# [5] = target: Calcium and integrin-binding protein 1 (Homo sapiens) (UniProt Q99828); assay: Primary qHTS for Identification of Calcium Integrin Binding Protein 1 (CIB1) Competitor (AID 1508620);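 also: GST tagged CIB1 binding a fluorescein labelled alphaIIb integrin peptide tracer; top concentration of the series differs between compounds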
# How it was run: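 CIB1-GST (1 uM final) and compound incubated 15 min at room temperature before adding FITC-alphaIIb peptide tracer (100 nM final). Competition for binding read by fluorescence polarization (ex 480, em 540) after another 15 min at room temperature.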
# [6] = Primary qHTS for inhibitors of nuclear receptor binding SET domain protein 2 (NSD2) in an isogenic RCH-ACV NSD2 p.E1099K mutant (9B) (AID 1645876); also: potency is read from the fitted curve at half-maximal effect; nearly all actives have a fitted effect of over 70% in size
# [7] = Primary qHTS for inhibitors of nuclear receptor binding SET domain protein 2 (NSD2) in an RCH-ACV wild type WT cells (2C) (AID 1645877); also: potency is read from the fitted curve at half-maximal effect; nearly all actives have a fitted effect of over 70% in size
# Chain of Papain (Carica papaya) (P00784 whole entry, looked up): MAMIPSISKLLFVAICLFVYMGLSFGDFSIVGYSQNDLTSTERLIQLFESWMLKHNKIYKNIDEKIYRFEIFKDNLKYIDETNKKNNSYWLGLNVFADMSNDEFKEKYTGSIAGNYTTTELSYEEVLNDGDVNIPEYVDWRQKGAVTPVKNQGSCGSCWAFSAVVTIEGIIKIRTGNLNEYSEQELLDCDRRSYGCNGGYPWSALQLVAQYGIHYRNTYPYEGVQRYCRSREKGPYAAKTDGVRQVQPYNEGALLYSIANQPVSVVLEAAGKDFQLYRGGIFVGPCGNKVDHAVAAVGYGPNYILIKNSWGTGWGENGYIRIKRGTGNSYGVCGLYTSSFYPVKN
# Chain of Calcium and integrin-binding protein 1 (Homo sapiens) (Q99828 whole entry, looked up): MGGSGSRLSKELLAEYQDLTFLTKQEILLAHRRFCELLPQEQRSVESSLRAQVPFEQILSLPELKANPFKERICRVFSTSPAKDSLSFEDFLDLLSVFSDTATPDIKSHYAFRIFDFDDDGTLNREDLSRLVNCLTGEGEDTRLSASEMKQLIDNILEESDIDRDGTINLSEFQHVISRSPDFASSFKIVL
smiles,measurement,setting,value
CC(C)[C@H](NC(=O)OCc1ccccc1)C(=O)N[C@H](C=O)Cc1ccccc1 (Cbz-Val-Phe-aldehyde),Potency,[1],inactive
same,Potency,[2],inactive
same,Potency,[3],inactive
COC(=O)[C@H](NC(=O)c1cc(-c2ccccc2)nc2ccccc12)c1ccccc1,Potency,[1],inactive
same,Potency,[2],inactive
same,Potency,[3],inactive
O=c1[nH]c(=S)[nH]c(-c2ccccc2)c1Cc1c(O)ccc2ccccc12,Potency,[1],inactive
same,Potency,[2],inactive
same,Potency,[3],inactive
Cc1cccc(C)c1OCC(N)C(C)C (configuration not stated),Potency,[1],inactive
same,Potency,[2],inactive
same,Potency,[3],inactive
same,Potency,Papain (Carica papaya),inactive
[N-]=[N+]=Nc1ccc(C(=O)CSC[C@H](NC(=O)CC[C@H](N)C(=O)O)C(=O)NCC(=O)O)cc1,Potency,[1],inactive
same,Potency,[2],inactive
same,Potency,[3],inactive
Cc1ccc2c(c1)C(N1CCN(C)CC1)=Nc1cccnc1N2,Potency,[1],inactive
same,Potency,[2],inactive
O=C(O)c1cccnc1C(=O)O,Potency,[1],inactive
same,Potency,[2],inactive
same,Potency,[3],inactive
same,Potency,Papain (Carica papaya),inactive
CCCCC[C@H](CC(=O)NO)C(=O)N[C@H](C(=O)N1CCC[C@H]1CO)C(C)C,Potency,[1],inactive
same,Potency,[2],inactive
same,Potency,[3],inactive
same,Potency,Papain (Carica papaya),inactive
CCCCCCCCCCCCCCC[C@H](O)[C@H](N)CO,Potency,[1],inactive
same,Potency,[2],inactive
same,max response,[4],-0.696%
same,Potency,Papain (Carica papaya),inactive
N[C@@H](Cc1ccc(O)c(I)c1)C(=O)O,Potency,[1],inactive
same,Potency,[2],inactive
same,Potency,[3],inactive
same,Potency,Papain (Carica papaya),inactive
N#CC(C#N)=C(N)/C(C#N)=C/c1ccc(O)cc1,Potency,[1],inactive
same,Potency,[2],inactive
same,Potency,[3],inactive
CCCCCCCC/C=C\CCCCCCCC(=O)NCCc1ccc(O)c(O)c1,Potency,[1],2820 nM (active)
same,Potency,[2],inactive
same,Potency,[4],3.98 µM (active) and 7.08 µM (active)
same,Potency,Papain (Carica papaya),inactive
N[C@@H](CS(=O)O)C(=O)O,Potency,[1],inactive
same,Potency,[2],inactive
same,Potency,[3],inactive
same,Potency,Papain (Carica papaya),inactive
Nc1ncnc2c1c(-c1ccc(Oc3ccccc3)cc1)cn2C1CCCC1,Potency,[1],inactive
same,Potency,[2],inactive
same,outcome,[5],inactive
same,Potency,[3],inactive
same,Potency,Papain (Carica papaya),inactive
same,Potency,[6],1640 nM (active)
same,Potency,[7],2590 nM (active)
N[C@@H](Cc1ccc(F)cc1)C(=O)O,Potency,[1],inactive
same,Potency,[2],inactive
same,Potency,[3],inactive
same,Potency,Papain (Carica papaya),inactive
CN1CCc2cc(Cl)c(O)cc2[C@@H](c2ccccc2)C1,Potency,[1],inactive
same,Potency,[2],inactive
same,Potency,[3],inactive
O=C(OCCN1CCOCC1)C1(c2ccccc2)CCCCC1,Potency,[1],inactive
same,Potency,[2],inactive
same,Potency,[3],inactive
same,Potency,Papain (Carica papaya),inactive
COc1cccc(OC)c1OCCNCC1CSc2ccccc2O1 (configuration not stated),Potency,[1],inactive
same,Potency,[2],inactive
same,Potency,[3],inactive
COc1ccc(CCN(C)CCc2ccc(OC)c(OC)c2)cc1OC,Potency,[1],inactive
same,Potency,[2],inactive
same,max response,[4],1.86%
same,Potency,[3],inactive
same,Potency,Papain (Carica papaya),inactive
Nc1nc2c(cnn2CCc2ccccc2)c2nc(-c3ccco3)nn12,Potency,[1],inactive
same,Potency,[2],inactive
same,Potency,[3],inactive
CC[N+](CC)(CC)CC(=O)Nc1c(C)cccc1C,Potency,[1],inactive
same,Potency,[2],inactive
same,Potency,[3],inactive
same,Potency,Papain (Carica papaya),inactive
CC(C)NC[C@H](O)COc1ccc(CC(N)=O)cc1,Potency,[1],inactive
same,Potency,[2],inactive
same,Potency,[3],inactive
same,Potency,Papain (Carica papaya),inactive
O=C(O)C1CCCNC1 (configuration not stated),Potency,[1],inactive
same,Potency,[2],inactive
same,Potency,[3],inactive
same,Potency,Papain (Carica papaya),inactive
NC(C(=O)N[C@@H]1C(=O)N2C(C(=O)O)=C(Cl)CS[C@H]12)c1ccccc1 (some centres not stated),Potency,[1],inactive
same,Potency,[2],inactive
Nc1ccc(-c2ccc3ccccc3n2)cc1,Potency,[1],inactive
same,Potency,[2],inactive
same,max response,[4],-7.29%
CC(N)(Cc1ccc(O)c(O)c1)C(=O)O (configuration not stated),Potency,[1],inactive
same,Potency,[2],inactive
CC(C)C[C@H](NC(=O)[C@H](O)[C@H](N)Cc1ccccc1)C(=O)O,Potency,[1],inactive
same,Potency,[2],inactive
same,Potency,[3],inactive
same,Potency,Papain (Carica papaya),inactive
NCCNS(=O)(=O)c1cccc2c(Cl)cccc12,Potency,[1],inactive
same,Potency,[2],inactive
same,Potency,[3],inactive
same,Potency,Papain (Carica papaya),inactive
COc1ccccc1N1CCN(CCCNc2c(C)c(=O)n(C)c(=O)n2C)CC1,Potency,[1],inactive
same,Potency,[2],inactive
same,Potency,[3],inactive
same,Potency,Papain (Carica papaya),inactive
Cc1nc(N=Nc2ccc(S(=O)(=O)O)cc2S(=O)(=O)O)c(COP(=O)(O)O)c(C=O)c1O,Potency,[1],inactive
same,Potency,[2],inactive
same,Potency,[3],inactive
same,Potency,Papain (Carica papaya),inactive
NCCCCN=C(N)N,Potency,[1],inactive
same,Potency,[2],inactive
same,Potency,[3],inactive
same,Potency,Papain (Carica papaya),inactive
CSC(=N)N,Potency,[1],inactive
same,Potency,[2],inactive
same,Potency,[3],inactive
same,Potency,Papain (Carica papaya),inactive
CCCCCCCCCCCCCCSCC(=O)O,Potency,[1],inactive
same,Potency,[2],inactive
same,Potency,[3],inactive
same,Potency,Papain (Carica papaya),inactive
NC(N)=[N+]1CCc2ccccc2C1,Potency,[1],inactive
same,Potency,[2],inactive
same,Potency,[3],inactive
same,Potency,Papain (Carica papaya),inactive
C=C(C)C1CC=C(C(=O)O)CC1 (configuration not stated),Potency,[1],inactive
same,Potency,[2],inactive
same,Potency,[3],inactive
same,Potency,Papain (Carica papaya),inactive
CC(=O)/C(C)=N/O,Potency,[1],inactive
same,Potency,[2],inactive
same,Potency,[3],inactive
same,Potency,Papain (Carica papaya),2000 nM (active)
C[N+](C)(C)CC=O,Potency,[1],inactive
same,Potency,[2],inactive
same,Potency,[3],inactive
same,Potency,Papain (Carica papaya),inactive
Cc1nc2n(c(=O)c1CCN1CCC(c3noc4cc(F)ccc34)CC1)CCCC2O (configuration not stated),Potency,[1],inactive
same,Potency,[2],inactive
same,Potency,[3],inactive
same,Potency,Papain (Carica papaya),inactive
COC1(C2=NCCN2)COc2ccccc2O1 (configuration not stated),Potency,[1],inactive
same,Potency,[2],inactive
same,Potency,[3],inactive
same,Potency,Papain (Carica papaya),inactive
N=S(=O)(O)Cc1noc2ccccc12,Potency,[1],inactive
same,Potency,[2],inactive
same,Potency,[3],inactive
same,Potency,Papain (Carica papaya),inactive
NC1C=CC=C(C(=O)O)C1 (configuration not stated),Potency,[1],inactive
same,Potency,[2],inactive
same,Potency,[3],inactive
same,Potency,Papain (Carica papaya),inactive
O=C(O)C1=CCCNC1,Potency,[1],inactive
same,Potency,[2],inactive
same,Potency,[3],inactive
same,Potency,Papain (Carica papaya),inactive
